Screening results from PubChem BioAssay.
GDH-TPI inh = GDH-TPI coupled enzyme inhibition counter-screen; GDH-TPI coupled enzyme counterscreen, NADH absorbance; inhibition, % at 4.8 µM; hit rate 1.2% among 360,000; AID 588335; in the data active = inhibition above about 30%;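 note: 0% = DMSO wells and 100% = wells lacking the enzyme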
Autofluor counter = flagged as autofluorescent in microsphere protease counterscreen | compound autofluorescence counterscreen, microsphere flow cytometry; hits give high values | hit rate 3.1% among 360,000 | fluorescence intensity (concentration not given with the values); in the data active = fluorescence intensity above about 16000; inconclusive = no clear call, values can overlap the other calls
BoNT A protease = BoNT A light chain protease inhibition. multiplex microsphere protease substrate cleavage, flow cytometry. inhibition, % at 10 µM. hit rate 0.17% among 360,000; note: plate controls were buffer without enzyme for full effect and enzyme alone for no effect
BoNT-F LC inh = inhibitors of Botulinum neurotoxin F light chain protease; Multiplex microsphere protease cleavage assay, flow cytometry; inhibition, % at 10 µM; hit rate 0.22% among 360,000; in the data active = inhibition above about 35%, passing the limit was not always enough; inconclusive = no clear call, values can overlap the other calls; note: plate controls were buffer without enzyme for full effect and enzyme alone for no effect
Anthrax LF prot = inhibitors of Bacillus anthracis lethal factor protease | multiplex microsphere protease cleavage assay, LF | inhibition, % at 10 µM | hit rate 0.12% among 360,000 | AID 588501; note: plate controls were buffer without enzyme for full effect and enzyme alone for no effect
FBA Mtb inh = inhibitors of M. tuberculosis fructose-bisphosphate aldolase; inhibition, % at 1 µM; hit rate 2.3% among 360,000; P9WQA3; purified M. tuberculosis FBA, fluorescence read-out; in the data active = inhibition above about 27%;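 note: 0% = vehicle and 100% = reference inhibitor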
Target sequence (P9WQA3 whole entry, looked up): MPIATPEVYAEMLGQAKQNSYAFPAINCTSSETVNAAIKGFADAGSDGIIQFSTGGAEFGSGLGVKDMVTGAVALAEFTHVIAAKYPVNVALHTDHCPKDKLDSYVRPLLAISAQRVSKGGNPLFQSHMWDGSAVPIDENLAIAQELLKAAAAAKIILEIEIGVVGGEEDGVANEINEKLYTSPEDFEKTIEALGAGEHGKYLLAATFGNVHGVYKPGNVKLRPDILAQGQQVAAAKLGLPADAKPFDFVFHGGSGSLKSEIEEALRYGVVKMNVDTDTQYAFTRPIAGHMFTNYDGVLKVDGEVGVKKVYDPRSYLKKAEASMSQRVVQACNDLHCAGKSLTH
* marks the source's active call; other numbers are inactive results; ? = inconclusive; nt = no result shown. Compounds with a hit are over-represented: about 6.7% of the library has one in this group of screens. Cut-off read from the data, not from the text of the source, unless noted: active = inhibition above about 30%; inconclusive = no clear call, values can overlap the other calls; inactive = below that.

SMILES	GDH-TPI inh	Autofluor counter	BoNT A protease	BoNT-F LC inh	Anthrax LF prot	FBA Mtb inh
O=C(O)CSCNC(=O)C12CC3CC(CC(C3)C1)C2	7	16463*	-1	-4	-4	1
Cc1cc(NC(=O)CSc2nnc(COc3cccc(C)c3C)n2C)no1	10	7864	0	7	1	1
CN(Cc1ccon1)C(=O)CC1C(=O)NCCN1Cc1cccc(Oc2ccccc2)c1 (stereo not drawn)	12	3507	0	-7	0	-1
Cc1ccc(N/N=C/c2c(C)c(C#N)c(=O)n(C)c2O)cc1C	32*	2805	0	-2	1	-3
COc1cc(OC)cc(C(=O)N[C@H](C(=O)OCn2nnc3ccccc3c2=O)C(C)C)c1	7	4389	0	-1	0	2
COc1ccc(-c2cc(C(F)F)n3ncc(C(=O)N4CCCCC4)c3n2)cc1	42*	4165	0	-19	-2	26
Nc1nnc(/C=C/c2cccc([N+](=O)[O-])c2)s1	44*	nt	nt	nt	nt	0
COc1ccc(-n2c(C)cc(/C=C3\C(=N)N4N=C(CC(=O)N5CCOCC5)SC4=NC3=O)c2C)cc1	46*	5644	0	4	-1	-2
N#C/C(=C(/O)CSc1nnc(Cc2cccs2)n1C1CCCCC1)c1nc2ccccc2[nH]1	28	3542	2	4	2	1
Cc1cc(C(=O)CSc2nnc(-c3ccc(Cl)cc3)n2C)c(C)n1CC1CCCO1 (stereo not drawn)	12	22941*	-1	-6	0	2
Cn1c2c(c(=O)n(C)c1=O)CN(CCCN1CCOCC1)CN2	1	16352*	1	0	-1	0
O=C(O)CCN1C(=O)c2ccc(NC(=O)c3ccco3)cc2C1=O	4	5132	-1	-8	-4	10
O=C(c1ccc(S(=O)(=O)N2CCOCC2)cc1)N1CCCc2ccccc21	-1	17398*	-2	-3	2	2
Cn1nc(NC(=O)C(F)(F)F)c2ncc(-c3ccccc3)nc21	32*	3945	0	4	-3	6
Cn1c(=O)c2c(nc(NCc3ccco3)n2Cc2ccc(Cl)cc2Cl)n(C)c1=O	5	24075*	-4	-7	-4	3
CC(C)CCNC(=O)c1cnn2c(C(F)(F)F)cc(-c3ccco3)nc12	22	19781*	7	7	-5	8
O=C(CNC(=O)c1ccccc1)N/N=C/c1cccs1	-1	2387	0	-2	-2	-2
CCOC(=O)c1c(NC(=S)Nc2ccc(Cl)cc2)sc2c1CCN(C)C2	15	15220	46*	11	34*	3
O=C(COC(=O)c1cc(-c2ccc(Cl)s2)nc2ccccc12)NCc1ccco1	3	2591	3	3	1	16
COCCN=C1N[C@@H](c2ccccc2)C(C(=O)OC)=C(C)N1Cc1ccccc1	-7	4041	0	-12	-3	-3
CCn1nnc(C(=O)O)c1C(=O)O	9	16922*	?	-4	-5	1
COc1ccc(NC(=O)CSc2nnc(-c3ccccn3)n2-c2ccccc2)cc1OC	-2	20651*	6	6	-5	3
COC(=O)c1ccccc1NC(=O)CSc1nnc(C(C)NC(=O)c2ccc(Cl)cc2Cl)n1C (stereo not drawn)	-5	22829*	-2	0	-5	-1
Nn1c(SCC(=O)Nc2ccc(F)cc2)nnc1C1CCCCC1	17	21577*	?	3	-5	-2
Cc1cc(NC(=O)c2noc3c2CCCC3)no1	5	21619*	2	1	4	4
SMILES	GDH-TPI inh	Autofluor counter	BoNT A protease	BoNT-F LC inh	Anthrax LF prot	FBA Mtb inh
Cc1cc(Oc2ccccc2)nc(SCC(=O)Nc2ccc(Cl)cc2Cl)n1	9	18063*	?	-11	-2	0
COc1ccc(C(=O)OC(C)C(=O)NC(C)CCc2ccccc2)c(OC)c1 (stereo not drawn)	5	4402	-1	5	0	-1
COc1ccc(Nc2nc(C)c(-c3ccccc3)s2)cc1	7	2424	-2	-15	-3	3
CCOc1cc([C@@H]2C[C@H]3CN(c4ccccc4)C(=O)[C@]34CCCN24)ccc1OC	-8	22393*	-5	25	2	3
Cc1cccc(-n2c(CCn3nc(C)c([N+](=O)[O-])c3C)n[nH]c2=S)c1	4	16467*	-1	0	-3	2
CCc1nc2oc3cc(OC)ccc3c(=O)c2c(=O)n1Cc1ccccc1	9	24709*	?	-4	-1	-2
Cc1nc(N)sc1-c1csc(Nc2ccc(Cl)cn2)n1	-5	16519*	12	11	-5	8
Cc1cc(C)c(C)c(S(=O)(=O)N2CCN(C(=O)c3cc(S(=O)(=O)N4CCOCC4)ccc3F)CC2)c1C	0	4326	6	18	0	0
O=C(Nc1ccc(C(F)(F)F)cc1)c1cccnc1N1CCOCC1	7	21885*	?	5	2	-3
Oc1ccc(/C=N/Nc2nccnc2Cl)cc1	27	4508	0	-10	1	0
Cc1cccc(N(C(=O)c2csnn2)C(C(=O)NC2CCCC2)c2ccncc2)c1 (stereo not drawn)	0	2884	2	-6	2	0
COc1ccccc1C(=O)Nc1ccc2c(c1)OCCO2	-3	2748	0	-4	0	7
Fc1cccc(CNc2ncnc3ccc(-c4ccc5c(c4)OCO5)cc23)c1	11	3757	0	-5	-7	5
CC(C)(C)c1ccc(C(=O)CCCSC2=C(C#N)C(c3ccco3)C3=C(CCCC3=O)N2)cc1 (stereo not drawn)	8	23545*	?	-6	-5	0
C/C(=N\NS(=O)(=O)c1ccc(C)c([N+](=O)[O-])c1)c1cc2ccccc2o1	41*	16518*	-1	-5	-4	-3
COc1ccc(C(=O)Nc2ccc(-c3ccc(C)o3)cc2)cc1S(=O)(=O)N1CCOCC1	38*	3303	0	3	-6	2
CC1CCN(C(=O)C(=O)c2cn(CC(=O)N3CCCCCC3)c3ccccc23)CC1	8	6694	37*	8	38*	0
COc1cc(/C=C/C(C)=NNc2ccccc2)ccc1O	32*	3048	-1	-5	-6	1
C=CCn1c(Cc2csc(N)n2)nnc1SCC(=O)Nc1ccc(C(=O)OCC)cc1	2	7701	-1	-11	1	2
COc1ccc(-c2sc3cc(OC)ccc3c2-c2ccc(OCCN3CCCCC3)cc2)cc1	nt	5696	0	-14	-8	nt
CC(C)CNC(=S)NC1CCCC1	-4	20457*	?	-4	-2	-1
Cc1ccc(S(=O)(=O)NCCNC(=O)N2CCOCC2)cc1	-18	21580*	-2	-1	0	0
COc1ccc(C)cc1NC(=O)c1ccc2c(c1)OCO2	-2	21822*	2	2	0	1
